Compounds without any hit were thinned out: in the full panel of roughly 79,000, 15% have a hit. Unmarked numbers belong to inactive results. Activity calls are given as the source filed them. Cut-off read from the data, not from the text of the source: active = growth inhibition above about 70%; inactive = the rest.
Test: NCI Yeast Anticancer Drug Screen. Data for the rad14 strain (AID 159);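 note: 0% = growth of vehicle-treated control cultures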
Details: S. cerevisiae rad14 strain growth inhibition, stronger effect = higher value
Procedure: Growth inhibition of yeast strains with defined genetic alterations is measured as a screen for potential anti-cancer activity. Selected strains with alterations in DNA damage repair or cell cycle control were exposed to compounds and growth inhibition was measured relative to vehicle treated controls. The strain used in this assay is rad14

Row | SMILES | growth inhibition (at 1.2 µM) [%] | growth inhibition (at 3.7 µM) [%] | growth inhibition (at 11.0 µM) | growth inhibition (at 33.0 µM) | growth inhibition (at 100.0 µM)
1 | CN1CCN(C(=O)/C=C/C(=O)c2ccccc2)CC1 | 9 | 12 | 20% | 40% | 87% (active)
2 | CC(=O)Nc1ccc2c(c1)-c1ccccc1C2=O | -4 | -6 | -3% | 10% | 82% (active)
3 | COc1ccc2c(c1)n([O-])c1ccccc1[n+]2=O | 6 | 12 | 25% | 56% | 95% (active)
4 | COc1ccc(/C=C/c2sc3ccccc3[n+]2CCCCI)cc1OC | -2 | -3 | -7% | 84% (active) | 98% (active)
5 | CN(C)CCCCN1c2ccccc2Sc2ccc(N=[N+]=[N-])cc21 | 0 | 8 | 19% | 55% | 99% (active)
6 | c1ccc(Cc2cc(-c3ccccc3)n[nH]2)cc1 | -3 | -4 | -7% | 6% | 58%
7 | N/C(=N/N=C/c1cc(Br)cc(Br)c1O)NO | -19 | -1 | 82% (active) | 97% (active) | 98% (active)
8 | CCC(C)OC(=O)Nc1ccc(C)c(NC(=O)OC(C)CC)c1 (stereo not given) | 0 | 2 | 1% | 6% | 94% (active)
